The record followed here is PubChem BioAssay.

By viability is commonly meant a read-out of living cells in per cent, often relative to untreated cells.

A number with no mark means an inactive call. Calls of active or inactive are those of the source.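 The calls were made as follows, unless noted: active = viability at or under a set limit in both replicates, limit being median viability minus 3 SD (cut at about 48% in these data, passing the limit was not always enough); inconclusive = at or under the limit in just one replicate; inactive = at or above the limit in both replicates.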

The nature of the first assay: H69AR cell proliferation blockers – human, duplicate replicates, primary screen (AID 580).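 Also: 100% = mean luminescence of untreated wells and 0% = no signal.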 Conditions: H69AR lung tumor cells viability, ATP luminescence, 72 h; at 10 µM; stronger effect = lower value.
`CC1Cc2nc(SCC(=O)Nc3ccc(F)cc3F)n(C)c(=O)c2S1` (stereo not given): the viability is 91.7%.

On to `COC(=O)CCn1nnc(-c2cccs2)n1`, for which the viability was 103%.

For the compound `CCN(C#N)c1nc(NC(C)C)nc(NC(C)C)n1`, the viability is 93.6%.

Turning to `COc1ccccc1C(=O)Nc1ccc(S(=O)(=O)N2CCCC2)cc1`, the viability is 94.5%.

Take `COC(=O)c1[nH]c2ccccc2c1NC(=O)CN1CCC(C(N)=O)(N2CCCCC2)CC1`: the viability was 93.2%.

With `CC(O)c1c(OCc2ccccc2)ncnc1OCc1ccccc1` (stereo not given), the viability was 93.8%.

On to `Cc1c(C(=O)OC(C)C)[nH]c2c1C(=O)CCC2`, for which the viability was 106%.

Consider `CC(C)CNC(=O)C1C2C=CC(C2)C1C(=O)O` (stereo not given), for which the viability was 111%.

As for `COc1cccc(Cn2c(Oc3ccccc3)nc3c2c(=O)n(C)c(=O)n3C)c1`, the viability is 83.8%.

`CC(C)(C)NC(=O)Cn1nnc(-c2cccs2)n1`: the viability was 92.2%.

In the case of `COc1cc(CN2CCN(C(=O)CC(C)C)CC2)cc(OC)c1O`, the viability is 102%.

On to `CCn1c(C)nc2cc(C(=O)OCCC(F)(F)F)ccc21`, for which the viability is 89.8%.

Regarding `CCn1c(CC(=O)Nc2cccc(OC)c2)nnc1SCC(=O)Nc1nccs1`, the viability was 101%.

For `CCOc1cc(NC(=O)c2ccco2)c(OCC)cc1NC(=O)CCC(=O)NCc1cccnc1`, the viability is 86.1%.

For `CCN(CC)c1ccc(CNc2ccc(Br)cn2)cc1`, the viability was 90.7%.

For the compound `CCOc1ccccc1C(=O)NCCC(=O)O`, the viability was 96.4%.

On to `Cc1ccc(-c2csc3nnc(SCC(=O)NCc4ccco4)n23)cc1`, for which the viability is 84.2%.

For `C=CCSc1nnc(-c2ccccc2NC(C)=O)c(=O)[nH]1`, the viability is 93%.

As to `CNC(=O)CSc1nnc(-c2cccc(S(=O)(=O)N3CCOCC3)c2)n1-c1ccc(F)cc1`, the viability is 93.2%.

`O=C(NCc1ccccc1)C1CCN(S(=O)(=O)N2CCCCCC2)CC1`: the viability was 96.7%.

For the compound `CC(C(=O)N1CCc2ccccc21)N1CCc2ccccc2C1` (stereo not given), the viability is 91.6%.

As for `CCCNC(=O)c1ccccc1C(=O)NCCC`, the viability was 90.5%.

With `CCCC(C)c1nnc(NC(=O)C2CCCO2)s1` (stereo not given), the viability was 93.9%.

Take `CCN(CC)S(=O)(=O)c1cccc2c(N(C)C)cccc12`: the viability is 93.3%.

For the compound `O=C1CC(C2CCCO2)C(=O)N1Cc1ccccc1` (stereo not given), the viability is 103%.

`O=c1[nH]c(SCc2cc(=O)n3ccccc3n2)nc2c1CCC2`: the viability was 85.2%.

Turning to `COC(=O)c1cc2oc(C)cc2n1CC(=O)N(C)c1ccccc1`, the viability was 95.4%.

In the case of `Cc1cc(NC(=O)Cn2cnc3c2c(=O)n(C)c(=O)n3C)n(-c2ccccc2)n1`, the viability is 108%.

Turning to `CCc1nnc(NC(=O)c2cc3c(s2)CCCCC3)s1`, the viability was 76.1%.

`Cc1ccc(-c2ccc(=O)n(CCC(=O)NCc3ccccn3)n2)cc1`: the viability is 84.3%.

Take `CCC(=O)N1CCc2cc(S(=O)(=O)CCC(=O)Nc3c(C)n(C)n(-c4ccccc4)c3=O)ccc21`: the viability is 94%.

For the compound `CC(=O)N1CCc2cc(S(=O)(=O)NCCC3=CCCCC3)ccc21`, the viability was 91.1%.

As for `COc1cccc(-n2nc(C(=O)Nc3ccc4c(c3)OCO4)c3ccccc3c2=O)c1`, the viability is 92.2%.

`COCCCNS(=O)(=O)c1ccc2c(c1)CCN2C(C)=O`: the viability is 87.1%.

Regarding `Cc1ccc(S(=O)(=O)N2CCC(C(=O)NCCN3CCCCCC3)CC2)cc1`, the viability was 103%.

Take `CCN(CC)c1ccc(-c2nn3c(-c4cccnc4)nnc3s2)cc1`: the viability is 10.9% (active).

Regarding `Cc1cccc(-c2c3c(=O)n(C)c(=O)n(C)c3cn2-c2ccc(O)cc2)c1`, the viability was 86.6%.

For `CCOC(=O)c1[nH]c2ccc(OC)cc2c1NC(=O)CCN1CCC(C)CC1`, the viability is 96.8%.

Consider `CCS(=O)(=O)N1CCCC(C(=O)NCc2ccccc2Cl)C1` (stereo not given), for which the viability is 94.7%.

For `Cc1ccc(N2CC(C)Cn3c2nc2c3c(=O)n(CC(=O)OCc3ccccc3)c(=O)n2C)cc1C` (stereo not given), the viability is 93.8%.

The next assay is described as follows: MRP1 drug-resistance reversers in H69AR cells – cell-based, doxorubicin co-treatment, pilot screen (AID 601;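 active = viability loss from added drug above about 55%, and viability with drug at most 40%, in both replicates, limit read from the data, passing the limit was not always enough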). The conditions noted are these: H69AR cells + 2 uM doxorubicin, CellTiter-Glo, 72 h; at 10 µM; stronger effect = higher value. (In general: ATP-based viability assays read luminescence as a measure of living cells.)
With `CC1Cc2nc(SCC(=O)Nc3ccc(F)cc3F)n(C)c(=O)c2S1` (stereo not given), the differential viability (reversal) was -8.34%.

For `COC(=O)CCn1nnc(-c2cccs2)n1`, the differential viability (reversal) was 5.5%.

For the compound `CCN(C#N)c1nc(NC(C)C)nc(NC(C)C)n1`, the differential viability (reversal) was 4.81%.

Regarding `COc1ccccc1C(=O)Nc1ccc(S(=O)(=O)N2CCCC2)cc1`, the differential viability (reversal) was 16.2%.

Consider `COC(=O)c1[nH]c2ccccc2c1NC(=O)CN1CCC(C(N)=O)(N2CCCCC2)CC1`, for which the differential viability (reversal) was 5.43%.

Regarding `CC(O)c1c(OCc2ccccc2)ncnc1OCc1ccccc1` (stereo not given), the differential viability (reversal) is 14.6%.

As to `Cc1c(C(=O)OC(C)C)[nH]c2c1C(=O)CCC2`, the differential viability (reversal) was 12.9%.

Take `CC(C)CNC(=O)C1C2C=CC(C2)C1C(=O)O` (stereo not given): the differential viability (reversal) was 9.12%.

Consider `COc1cccc(Cn2c(Oc3ccccc3)nc3c2c(=O)n(C)c(=O)n3C)c1`, for which the differential viability (reversal) is 3.32%.

For `CC(C)(C)NC(=O)Cn1nnc(-c2cccs2)n1`, the differential viability (reversal) is 13.1%.

Regarding `COc1cc(CN2CCN(C(=O)CC(C)C)CC2)cc(OC)c1O`, the differential viability (reversal) was 5.74%.

Turning to `CCn1c(C)nc2cc(C(=O)OCCC(F)(F)F)ccc21`, the differential viability (reversal) is -3.94%.

Consider `CCn1c(CC(=O)Nc2cccc(OC)c2)nnc1SCC(=O)Nc1nccs1`, for which the differential viability (reversal) was 4.37%.

As for `CCOc1cc(NC(=O)c2ccco2)c(OCC)cc1NC(=O)CCC(=O)NCc1cccnc1`, the differential viability (reversal) was -4.71%.

On to `CCN(CC)c1ccc(CNc2ccc(Br)cn2)cc1`, for which the differential viability (reversal) is -14.7%.

As to `CCOc1ccccc1C(=O)NCCC(=O)O`, the differential viability (reversal) is 1.32%.

For `Cc1ccc(-c2csc3nnc(SCC(=O)NCc4ccco4)n23)cc1`, the differential viability (reversal) is 0.64%.

Consider `C=CCSc1nnc(-c2ccccc2NC(C)=O)c(=O)[nH]1`, for which the differential viability (reversal) is 9.55%.

Regarding `CNC(=O)CSc1nnc(-c2cccc(S(=O)(=O)N3CCOCC3)c2)n1-c1ccc(F)cc1`, the differential viability (reversal) was -5.28%.

As for `O=C(NCc1ccccc1)C1CCN(S(=O)(=O)N2CCCCCC2)CC1`, the differential viability (reversal) is 3.6%.

Consider `CC(C(=O)N1CCc2ccccc21)N1CCc2ccccc2C1` (stereo not given), for which the differential viability (reversal) is -10.2%.

With `CCCNC(=O)c1ccccc1C(=O)NCCC`, the differential viability (reversal) is -4.96%.

Regarding `CCCC(C)c1nnc(NC(=O)C2CCCO2)s1` (stereo not given), the differential viability (reversal) is 0.895%.

Consider `CCN(CC)S(=O)(=O)c1cccc2c(N(C)C)cccc12`, for which the differential viability (reversal) is 4.14%.

Consider `O=C1CC(C2CCCO2)C(=O)N1Cc1ccccc1` (stereo not given), for which the differential viability (reversal) was 3.39%.

Regarding `O=c1[nH]c(SCc2cc(=O)n3ccccc3n2)nc2c1CCC2`, the differential viability (reversal) was 1.62%.

Consider `COC(=O)c1cc2oc(C)cc2n1CC(=O)N(C)c1ccccc1`, for which the differential viability (reversal) was 7.45%.

Take `Cc1cc(NC(=O)Cn2cnc3c2c(=O)n(C)c(=O)n3C)n(-c2ccccc2)n1`: the differential viability (reversal) was 8.22%.

For `CCc1nnc(NC(=O)c2cc3c(s2)CCCCC3)s1`, the differential viability (reversal) was -2.58%.

Turning to `Cc1ccc(-c2ccc(=O)n(CCC(=O)NCc3ccccn3)n2)cc1`, the differential viability (reversal) is -1.96%.

As for `CCC(=O)N1CCc2cc(S(=O)(=O)CCC(=O)Nc3c(C)n(C)n(-c4ccccc4)c3=O)ccc21`, the differential viability (reversal) was 6.7%.

With `CC(=O)N1CCc2cc(S(=O)(=O)NCCC3=CCCCC3)ccc21`, the differential viability (reversal) was -7.85%.

`COc1cccc(-n2nc(C(=O)Nc3ccc4c(c3)OCO4)c3ccccc3c2=O)c1`: the differential viability (reversal) is 5.91%.

Turning to `COCCCNS(=O)(=O)c1ccc2c(c1)CCN2C(C)=O`, the differential viability (reversal) is -17.4%.

In the case of `Cc1ccc(S(=O)(=O)N2CCC(C(=O)NCCN3CCCCCC3)CC2)cc1`, the differential viability (reversal) is 18.1%.

`CCN(CC)c1ccc(-c2nn3c(-c4cccnc4)nnc3s2)cc1`: the differential viability (reversal) was -4.5%.

On to `Cc1cccc(-c2c3c(=O)n(C)c(=O)n(C)c3cn2-c2ccc(O)cc2)c1`, for which the differential viability (reversal) is -6.51%.

In the case of `CCOC(=O)c1[nH]c2ccc(OC)cc2c1NC(=O)CCN1CCC(C)CC1`, the differential viability (reversal) was -0.37%.

As to `CCS(=O)(=O)N1CCCC(C(=O)NCc2ccccc2Cl)C1` (stereo not given), the differential viability (reversal) was 5.79%.

On to `Cc1ccc(N2CC(C)Cn3c2nc2c3c(=O)n(CC(=O)OCc3ccccc3)c(=O)n2C)cc1C` (stereo not given), for which the differential viability (reversal) is 26.6%.
